Assay results as given in PubChem BioAssay (Tox21).
Where “and” joins values, the source holds several entries; their conditions need not be identical. Equal entries are not always repeated. Inconclusive results are not listed. Some compounds were tested as several samples or in several runs, with calls that do not always agree. Calls of active or inactive are those of the source. Unless noted, the call rests on the fitted dose curve; in most records, active means well fitted curve in the direction sought with a large enough effect in the repeat runs; inconclusive means weak or mixed curves; inactive means no such curve, though single readings can be large; an effect the other way counts as inactive or inconclusive.

How the values were obtained:
[1] = qHTS assay to identify small molecule antagonists of the estrogen related receptor (ERR) signaling pathway from Tox21 library - cell viability counter screen (AID 1224834); further: nearly all actives have a fitted effect of over 30% in size
Procedure, shortened: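 After 17.5 h of compound exposure at 37 C, ERR cells are incubated with CellTiter-Fluor for 30 min and fluorescence intensity serves as the viability measure.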

[2] = biological target: Luciferin 4-monooxygenase (Photinus pyralis) (UniProt P08659); experiment: qHTS assay to identify small molecule inhibitors of firefly luciferase (AID 1224835); further: nearly all actives have a fitted effect of over 25% in size; further: potency means the concentration at half of the fitted maximal effect
Procedure, shortened: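 Quantitative HTS format; KM concentrations of both substrates. Purified P. pyralis FLuc activity quantified from luminescence images.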

[3] = qHTS assay to identify small molecule agonists of the constitutive androstane receptor (CAR) signaling pathway - cell viability counter screen (AID 1224836); further: series mostly up to about 92 µM; nearly all actives have a fitted effect of over 45% in size
Procedure, shortened: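 Using CellTiter-Fluor, viability of HepG2 cells harbouring hCAR and CYP2B6-2.2kb was measured following 23 h incubation with a 15-concentration compound series plus PK11195 (0.75 uM final).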

[4] = qHTS assay to identify small molecule antagonists of the constitutive androstane receptor (CAR) signaling pathway - cell viability counter screen (AID 1224837); further: series mostly up to about 92 µM; nearly all actives have a fitted effect of over 45% in size
Procedure, shortened: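 Counter screen run in HepG2-CYP2B6-hCAR cells: 4 hr settle, compound titration (15 concentrations) with 50 nM CITCO, 23 hr at 37 C/5% CO2, CellTiter-Fluor fluorescence.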

[5] = biological target: Nuclear receptor subfamily 1 group I member 3 (Homo sapiens) (UniProt Q14994); experiment: qHTS assay to identify small molecule antagonists of the constitutive androstane receptor (CAR) signaling pathway (AID 1224838);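 further: HepG2 cells stably expressing hCAR with CYP2B6 luciferase reporter stimulated by CITCO; nearly all actives have a fitted effect of over 40% in size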
Procedure, shortened: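 Cell line: HepG2 double-stable for hCAR and CYP2B6-2.2kb reporter. Agonist: CITCO, 50 nM final. Compounds: 15 concentrations, 24 h, 37 C. Detection: ONE-Glo luminescence.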

[6] = biological target: Nuclear receptor subfamily 1 group I member 3 (Homo sapiens) (UniProt Q14994); experiment: qHTS assay to identify small molecule agonists of the constitutive androstane receptor (CAR) signaling pathway (AID 1224839); further: nearly all actives have a fitted effect of over 15% in size; further: potency means the concentration at half of the fitted maximal effect
Procedure, shortened: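 Double-stable HepG2 cells (hCAR, CYP2B6-2.2kb) seeded 4 h before compound addition. Exposure 24 h with 0.75 uM PK11195 final. Luciferase detected by ONE-Glo.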

[7] = qHTS assay to identify small molecule antagonists of the estrogen related receptor signaling pathway with the pleiotropic PPARgamma coactivator (PGC) from Tox21 10K library - cell viability counter screen (AID 1224840; active means well fitted cell-killing curve with a large enough effect in the repeat runs, not every such curve was filed as active; further: nearly all actives have a fitted effect of over 40% in size)
Procedure, shortened: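 Following seeding of 2,000 PGC/ERR cells/well and 6 hours' incubation, test compounds were delivered in DMSO. The plates then sat 17.5 hours at 37 C before a fluorogenic live-cell protease reagent (CellTiter-Fluor) was read after 30 min.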

[8] = biological target: Thyrotropin receptor (Homo sapiens) (UniProt P16473); experiment: qHTS assay to identify small molecule agonists of the thyroid stimulating hormone receptor (TSHR) signaling pathway (AID 1224843; calls by dose curve; further: nearly all actives have a fitted effect of over 45% in size)
Procedure, shortened: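 TSHR-expressing HEK293 cells (800 per well) were exposed to compounds for 30 min at room temperature. cAMP was then detected by HTRF competition with cAMP-d2 and anti-cAMP cryptate, read after 1 h at room temperature. Fifteen concentrations, triplicate.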

[9] = qHTS assay to identify small molecule antagonists of the estrogen related receptor signaling pathway with the pleiotropic PPARgamma coactivator (PGC) from Tox21 10K library (AID 1224841; call rule not given here; further: series mostly up to about 92 µM; actives are mostly falling curves and most rising ones were filed inactive; nearly all actives have a fitted effect of over 50% in size)
Procedure, shortened: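 qHTS antagonist format: PGC/ERR cells, 2k/well, compound in DMSO by pin transfer after 6 h attachment, 18 h treatment at 37 C, One-Glo luminescence read at 30 min.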

[10] = qHTS assay to identify small molecule agonists of the estrogen related receptor signaling pathway with the pleiotropic PPARgamma coactivator (PGC) from Tox21 10K library (AID 1224842); further: nearly all actives have a fitted effect of over 15% in size
Procedure, shortened: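 PGC/ERR reporter cells (NTP line) were seeded 2,000 per well, rested 6 h at 37 C/5% CO2, then pin-dosed with compounds in DMSO for 18 h at 37 C; luciferase read by One-Glo luminescence after 30 min at room temperature.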

Measured: Potency

Nuclear receptor subfamily 1 group I member 3 (Homo sapiens), sequence (Q14994 whole entry, looked up): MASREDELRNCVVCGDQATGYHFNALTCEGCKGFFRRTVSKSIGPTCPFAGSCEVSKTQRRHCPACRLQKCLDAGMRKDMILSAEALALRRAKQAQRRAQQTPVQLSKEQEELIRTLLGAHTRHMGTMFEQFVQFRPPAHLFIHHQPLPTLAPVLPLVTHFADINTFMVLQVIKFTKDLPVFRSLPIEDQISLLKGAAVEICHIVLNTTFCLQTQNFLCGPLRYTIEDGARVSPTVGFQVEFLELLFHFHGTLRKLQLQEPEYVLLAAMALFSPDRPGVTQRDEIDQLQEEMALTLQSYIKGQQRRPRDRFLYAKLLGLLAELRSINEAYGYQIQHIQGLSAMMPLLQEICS
Thyrotropin receptor (Homo sapiens), sequence (P16473 whole entry, looked up): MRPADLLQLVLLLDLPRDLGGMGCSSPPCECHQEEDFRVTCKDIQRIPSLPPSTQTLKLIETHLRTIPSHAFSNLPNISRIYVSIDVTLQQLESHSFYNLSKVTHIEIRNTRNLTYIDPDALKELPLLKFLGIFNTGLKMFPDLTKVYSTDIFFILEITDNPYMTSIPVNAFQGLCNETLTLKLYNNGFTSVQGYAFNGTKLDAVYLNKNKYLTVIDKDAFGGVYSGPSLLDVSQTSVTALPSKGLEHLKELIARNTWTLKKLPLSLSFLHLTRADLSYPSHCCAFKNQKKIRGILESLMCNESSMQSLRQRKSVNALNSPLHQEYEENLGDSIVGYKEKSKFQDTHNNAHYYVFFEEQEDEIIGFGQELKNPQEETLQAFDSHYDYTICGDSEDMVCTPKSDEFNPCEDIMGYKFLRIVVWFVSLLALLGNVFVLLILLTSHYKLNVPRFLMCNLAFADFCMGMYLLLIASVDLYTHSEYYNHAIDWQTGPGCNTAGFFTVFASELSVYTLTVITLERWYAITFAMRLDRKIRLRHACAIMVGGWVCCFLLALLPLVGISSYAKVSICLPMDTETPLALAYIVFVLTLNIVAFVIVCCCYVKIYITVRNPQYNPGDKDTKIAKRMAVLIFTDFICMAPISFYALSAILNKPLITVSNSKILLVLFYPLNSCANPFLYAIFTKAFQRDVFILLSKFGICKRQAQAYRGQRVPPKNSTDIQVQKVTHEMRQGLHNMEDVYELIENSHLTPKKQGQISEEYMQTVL
Luciferin 4-monooxygenase (Photinus pyralis), sequence (P08659 whole entry, looked up): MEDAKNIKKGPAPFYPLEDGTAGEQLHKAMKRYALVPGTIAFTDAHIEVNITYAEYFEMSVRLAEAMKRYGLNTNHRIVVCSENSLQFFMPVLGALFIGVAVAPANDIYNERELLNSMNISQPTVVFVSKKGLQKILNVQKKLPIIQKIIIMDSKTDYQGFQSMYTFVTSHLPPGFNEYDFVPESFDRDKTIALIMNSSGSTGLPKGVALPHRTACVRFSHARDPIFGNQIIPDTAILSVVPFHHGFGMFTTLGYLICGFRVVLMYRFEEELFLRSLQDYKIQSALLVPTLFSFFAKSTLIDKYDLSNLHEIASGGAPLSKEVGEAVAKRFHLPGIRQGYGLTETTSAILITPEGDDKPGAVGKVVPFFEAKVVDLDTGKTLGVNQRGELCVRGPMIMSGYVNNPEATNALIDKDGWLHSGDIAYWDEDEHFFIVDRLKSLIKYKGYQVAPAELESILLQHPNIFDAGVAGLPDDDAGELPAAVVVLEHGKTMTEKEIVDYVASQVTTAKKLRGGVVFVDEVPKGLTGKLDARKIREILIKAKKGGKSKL

C=CC(C)CCCC(C)(C)O (stereo not drawn)
inactive: [1] | [2] | [3] | [4] | [5] | [6] | [7] | [8]

C[C@]12CCC(=O)C=C1CC[C@@H]1[C@@H]2[C@@H](O)C[C@@]2(C)[C@H]1CC[C@]2(O)C(=O)CO
inactive: [1] | [2] | [3] | [4] | [6] | [7] | [8]

CC1(C)OC[C@@H]2O[C@@]3(C(=O)O)OC(C)(C)O[C@H]3[C@@H]2O1
inactive: [1] | [2] | [3] | [4] | [6] | [7] | [8]

CC(C)CCCCCCCOC(=O)CCCCC(=O)OCCCCCCCC(C)C
inactive: [1] | [2] | [3] | [4] | [6] | [7] | [8]

OCc1ccccc1
inactive: [1] | [2] | [3] | [4] | [5] | [6] | [7] | [9] | [10] | [8]

CCOCC(=O)O
inactive: [1] | [2] | [3] | [4] | [5] | [6] | [7] | [9] | [10] | [8]

O=c1[nH]cnc2[nH]ncc12
inactive: [1] | [2] | [3] | [4] | [6] | [7]

CCCCCCCCCCCCCCCC(=O)OC(C)C
inactive: [1] | [2] | [3] | [4] | [6] | [7]

O=C(O)Cn1c(=O)n(Cc2ccc(Br)cc2F)c(=O)c2ccc(Cl)cc21
inactive: [1] | [2] | [3] | [4] | [6] | [7] | [9] | [10] | [8]

COCCOC(=O)c1ccccc1C(=O)OCCOC
inactive: [1] | [2] | [3] | [4] | [5] | [6] | [7] | [8]

CCNc1ccccc1
inactive: [1] | [3] | [4] | [5] | [6] | [7] | [8]
28.8 µM (active) and inactive: [2]

CCCOC(=O)c1ccccc1
inactive: [1] | [2] | [3] | [4] | [6] | [7] | [9] | [10] | [8]

CNC(=O)Oc1ccc2c(c1)[C@]1(C)CCN(C)[C@@H]1N2C
inactive: [1] | [2] | [3] | [4] | [5] | [6] | [7] | [8]

C[Si]1(C)O[Si](C)(C)O[Si](C)(C)O[Si](C)(C)O1
inactive: [1] | [2] | [3] | [4] | [5] | [6] | [7] | [8]

CN1C(=O)CC[C@H]1c1cccnc1
inactive: [1] | [2] | [3] | [4] | [5] | [6] | [7] | [8]

CCOCCOCCOCCO
inactive: [1] | [2] | [3] | [4] | [6] | [7] | [8]

CC(C)OP(=O)(CP(=O)(OC(C)C)OC(C)C)OC(C)C
inactive: [1] | [2] | [3] | [4] | [6] | [7]

CCNC(=S)NCC
inactive: [1] | [2] | [3] | [4] | [5] | [6] | [7] | [8]

CC(C)CC(C)O (stereo not drawn)
inactive: [1] | [2] | [3] | [4] | [5] | [6] | [7] | [8]

Cc1ccc2ncccc2c1
inactive: [1] | [2] | [3] | [4] | [6] | [7] | [9] | [10] | [8]

CC(C)CC(=O)CC(C)CC(C)C (stereo not drawn)
inactive: [1] | [2] | [3] | [4] | [5] | [6] | [7] | [9] | [10] | [8]

O=C(O)c1ccccc1C(=O)O
inactive: [1] | [2] | [3] | [4] | [6] | [7] | [8]

O=C(O)c1ccc(C(=O)O)c(C(=O)O)c1
inactive: [1] | [2] | [3] | [4] | [5] | [6] | [7] | [9] | [10] | [8]

CCCCCCO
inactive: [1] | [2] | [3] | [4] | [6] | [7] | [8]

CCCCCCCO
inactive: [1] | [2] | [3] | [4] | [5] | [6] | [7] | [8]

CC(C)(Oc1ccc(CCNC(=O)c2ccc(Cl)cc2)cc1)C(=O)O
active: [2] 35.6 µM
inactive: [1] | [3] | [4] | [5] | [6] | [7] | [9] | [10] | [8]

COC(=O)c1cccnc1
inactive: [1] | [2] | [3] | [4] | [5] | [6] | [7] | [9] | [10] | [8]

CC1(C)S[C@@H]2[C@H](NC(=O)COc3ccccc3)C(=O)N2[C@H]1C(=O)O
inactive: [1] | [2] | [3] | [4] | [6] | [7] | [9] | [10] | [8]

O=C(O)c1ccc(S(=O)(=O)N(Cl)Cl)cc1
inactive: [1] | [2] | [3] | [4] | [5] | [6] | [7] | [8]

C=CC(=O)OCCC(=O)O
inactive: [1] | [2] | [3] | [4] | [6] | [7] | [9] | [8]

CCCCCCCCCCCC(=O)OC
inactive: [1] | [2] | [3] | [4] | [5] | [6] | [7] | [8]

O=C(O)c1cc2ccccc2cc1O
active: [2] 35.3 µM and 31.7 µM | [6] 43.3 µM
inactive: [1] | [3] | [4] | [7] | [9] | [10] | [8]

CC(=O)OCc1ccco1
inactive: [1] | [2] | [3] | [4] | [5] | [6] | [7] | [9] | [10] | [8]

CSc1ccc(Cl)cc1
inactive: [1] | [2] | [3] | [4] | [5] | [6] | [7] | [8]

COc1cc(OC)c(C(=O)CCCN2CCCC2)c(OC)c1
inactive: [1] | [2] | [3] | [4] | [5] | [6] | [7] | [8]

NCCNCCN
inactive: [1] | [2] | [3] | [4] | [6] | [7] | [9] | [10]

c1ccc(Oc2ccccc2)cc1
inactive: [1] | [2] | [3] | [4] | [5] | [6] | [7] | [8]

CCCCCCC=O
inactive: [1] | [2] | [3] | [4] | [7] | [8]

COC(=O)CCCC(=O)OC
inactive: [1] | [2] | [3] | [4] | [6] | [7] | [8]

CN(C)CCOC(=O)COc1ccc(Cl)cc1
inactive: [1] | [2] | [3] | [4] | [7] | [9] | [10] | [8]

N[C@H](Cc1c[nH]c2ccccc12)C(=O)O
inactive: [1] | [2] | [3] | [4] | [7] | [8]

CC(=O)OCCOC(C)=O
inactive: [1] | [2] | [3] | [4] | [6] | [7] | [8]

CC(C)OC(=O)COc1ccc(Cl)cc1Cl
inactive: [1] | [4] | [5] | [6] | [7]
active: [2] 35 µM

C=Cc1ccc(C)cc1
inactive: [1] | [2] | [3] | [4] | [6] | [7] | [8]

OC1C(O)C(O)C(O)C(O)C1O (stereo not drawn)
inactive: [1] | [2] | [3] | [4] | [7] | [8]

C=C(C)C(=O)OCC(C)C
inactive: [1] | [2] | [3] | [4] | [7] | [8]

CC(=O)OC1CC(C)OC(C)O1 (stereo not drawn)
inactive: [1] | [2] | [4] | [5] | [6] | [7] | [9] | [10]

CC(=O)OCc1ccccc1
inactive: [1] | [2] | [3] | [4] | [7] | [8]

CCCCCCCCCCCCCCCCO
inactive: [1] | [2] | [3] | [4] | [6] | [7] | [8]

O=C1C(c2[nH]c3ccccc3c2O)=Nc2ccccc21
inactive: [1] | [2] | [4] | [5] | [6] | [7] | [9] | [10] | [8]

c1ccc2c(c1)Cc1ccccc1-2
inactive: [1] | [2] | [3] | [4] | [7] | [8]
